# In the supplement of paper PMC10338343:
# ± gives the standard deviation.
# System: EfPiwi piRISC loaded with piRNA #1 (26 nt)
# Experiment: pre-steady-state target cleavage rate (min^-1); auxiliary factor: 500 nM Ephydatia muelleri Gtsf1; guide: piRNA #1 5'p-UGAGGUAGUAGGUUGUAUAGUAUCCA; MIWI and MILI are mouse PIWI proteins and EfPiwi is from a freshwater sponge; tags in brackets are library labels; higher = faster piRNA-guided slicing of the target
# Description: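 Cleave-'n-Seq: a library of target RNAs (target site in constant flanks) at […] was incubated with 1 nM active freshwater sponge Ephydatia fluviatilis Piwi piRISC (synthetic 5'-monophosphorylated piRNA guide) with or without 500 nM EmGtsf1 at 33 °C for 1 min to 16 h. Uncleaved targets were sequenced and the pooled three trials fitted to a burst-and-steady-state model to give the pre-steady-state cleavage rate (min^-1). Sequence is the target site only. Fits with R² ≤ 0 are excluded.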
row,Sequence,pre-steady-state target cleavage rate
1,GGAGACCAUACUAUACAUCGUACUACCUCA,0.0027 ± 0.0021
2,GGAGAGUAUACUAUACAACCUACUACCUCA,0.0182 ± 0.0087
3,GGAGUGGAUACUAUACAACCUACUAGCACA,0.00246 ± 0.0018
4,GGAGUGGAUACUAUUCAACCUACUACCUGA,0.00324 ± 0.0019
5,GGAGAGGAUACUAUACAAGCUACUUCCUCA,0.00375 ± 0.0015
6,GGAGACGUUACUAUACAACCUACUACCUGA,0.00573 ± 0.0022
7,GGAGUGGAUACUAUUCAACCUACUACGUCA,0.00281 ± 0.0015
8,GGAGACGAUACUAUACUACCUUCUACCUCA,0.00418 ± 0.0025
9,GGAGACGAUACUAUACAACCCACUACCUCA,0.00638 ± 0.0022
10,GGAGACGAUACUAUACAACCUACUACCAGA,0.00503 ± 0.0015
11,GGAGUGGAUACUAUACAACCUACUACCUA,0.249 ± 0.092
12,GGAGACCAUACUAUACAACCUAGUAGCUCA,0.00225 ± 0.0017
13,GGAGACGAUACUAUACAACCUACUACGCUCA,0.00415 ± 0.0014
14,GGAGUGGAUACAAUACAACCUACUACCUCA,0.0165 ± 0.0068
15,GGAGAGGAUACUAUACAACCAACUACCACA,0.00388 ± 0.0019
16,GGAGACCUUACUAUACAACGUACUUCCUCA,0.00315 ± 0.0021
17,GGAGAGGACACUAUACAACCUACUACCUCA,0.0224 ± 0.0085
18,GGAGACCUUACUAUACAUCCUACUACCUGA,0.00345 ± 0.0024
19,GGAGACCUAUCUAUACAACAUACUACCUCA,0.00529 ± 0.0038
20,GGAGACGAUACUAUACAUCCUACUACCUGA,0.00464 ± 0.0014

row,Sequence,pre-steady-state target cleavage rate
1,GGAGACGAUACUAUACAACCUACUACCCUCA,0.00506 ± 0.0015
2,GGAGACGAUACUAUAUCAACCUACUACCUCA,0.0198 ± 0.0082
3,GGAGACGAUACUAUACAACCUAAUACCUCA,0.00553 ± 0.0025
4,GGAGACGAUACUAUACAACGUACUACCACA,0.0042 ± 0.0021
5,GGAGUGGAUACUAUACAACCUACAACCACA,0.00247 ± 0.0019
6,GGAGAGGAUACUAUACAACCUACUAUCCUCA,0.00536 ± 0.0025
7,GGAGUGGAUACUAUACAUCCUACAACCUCA,0.00378 ± 0.0019
8,GGAGACGAUACUAUACAACCUACUACCUUA,0.224 ± 0.068
9,GGAGACGAUACUAUACAUCCUACUACCACA,0.0049 ± 0.0017
10,GGAGACGAUACUAUACAACCUACUUGCUCA,0.00371 ± 0.0014
11,GGAGACCUAUCUAUACAACCUAGUACGUCA,0.00316 ± 0.0024
12,GGAGACGAUACUAUUCAACCUACUACCUGA,0.00421 ± 0.0019
13,GGAGUCGAUACUAUACUACCUACUACCUCA,0.00591 ± 0.0029
14,GGAGACCUAACUAUACAACCUACAUCCUCA,0.00597 ± 0.0051
15,GGAGACCUAUGUAUACAACCUACUGACCUCA,< 0.0001
16,GGAGUGGAUACUAUACCACCUACUACCUCA,0.0104 ± 0.004
17,GGAGAGGAUACUAUACUACCUACUACCUCA,0.00925 ± 0.0043
18,GGAGACCAUACUAUACAACGUACUAGCUCA,0.00358 ± 0.0035
19,GGAGAGGCAUACUAUACAACCUACUACCUCA,0.0477 ± 0.017
20,GGAGAGGAUACUAUACGACCUACUACCUCA,0.117 ± 0.05
